Results as given in PubChem BioAssay AID743126 (The Scripps Research Institute Molecular Screening Center, 2013).
Screen size: about 370,000 compounds; about 2,100 (0.57%) were called active. The sample holds actives, similar compounds and a random draw of the others, so the mix is not that of the screen.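 How the source made its calls: active means inhibition above mean plus 3 SD of compounds lying within the high and low control bounds (cut at about 19% in these data); inactive means the rest.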

The compounds below were run against Group 3 secretory phospholipase A2 (Homo sapiens) (UniProt Q9NZ20) (assay: HGIII-sPLA2 enzyme inhibition – biochemical, QFRET, BODIPY PC-A2 liposome substrate, primary screen (AID 743126;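 further: 0% = median of test compound wells and 100% = no enzyme DMSO wells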)). Conditions: QFRET BODIPY PC-A2 liposome hydrolysis, fluorescence; at 12.2 µM; stronger effect = higher value.
Sequence of Group 3 secretory phospholipase A2 (Homo sapiens) (Q9NZ20 whole entry, looked up): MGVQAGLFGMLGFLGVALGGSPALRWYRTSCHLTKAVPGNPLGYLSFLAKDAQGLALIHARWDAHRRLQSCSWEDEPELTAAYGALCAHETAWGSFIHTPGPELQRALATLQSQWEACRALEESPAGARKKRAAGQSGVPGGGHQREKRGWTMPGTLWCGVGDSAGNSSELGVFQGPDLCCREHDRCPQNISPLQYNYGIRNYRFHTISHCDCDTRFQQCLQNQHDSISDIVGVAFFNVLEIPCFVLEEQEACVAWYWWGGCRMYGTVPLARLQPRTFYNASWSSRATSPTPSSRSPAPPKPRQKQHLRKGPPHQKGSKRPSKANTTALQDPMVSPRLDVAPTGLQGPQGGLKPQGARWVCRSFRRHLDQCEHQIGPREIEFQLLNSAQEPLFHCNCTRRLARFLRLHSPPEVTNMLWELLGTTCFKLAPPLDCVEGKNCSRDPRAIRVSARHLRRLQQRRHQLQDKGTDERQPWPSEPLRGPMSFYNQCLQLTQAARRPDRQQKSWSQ
With `CCOc1ccc(-n2c(SCC(=O)Nc3cc(C)c(NC(=O)c4ccccc4)cc3OC)nnc2-c2cccs2)cc1` the inhibition was -11.7% (inactive).
For `CCOc1ccc(/C=N/NC(N)=S)cc1`, the inhibition was 19.5% (active).
With `FC(F)(F)c1cccc(Cn2ccc3ccc(-c4ccc5ccn(Cc6ccccc6)c5c4)cc32)c1` the inhibition was -7.36% (inactive).
`Cc1ccc(Cn2cc(COC(=O)N(C)Cc3ccccc3)nn2)cc1` was tested, and the inhibition was -5.61% (inactive).
For `CC(C)(C)NC(=O)C(c1cccnc1)N(C(=O)c1cnco1)c1ccc(C(C)(C)C)cc1` (stereo unspecified), the inhibition was -5.08% (inactive).
In the case of `COc1ccc2c(C(C)c3ccc(N)cc3)cn(C)c2c1` (stereo unspecified), the inhibition is reported as 9.83% (inactive).
For `CCCCOCCCNC(=O)C[C@H]1C[C@@]2(C(=O)OC)C(=C[C@H](COCc3ccccc3)O[C@@H]2C)N(Cc2cccc3ccccc23)C1=O`, the inhibition was -20.5% (inactive).
With `CCCC1CCC2(CCCN2CCOC(=O)NCc2ccccc2)CC1` (stereo unspecified) the inhibition was 0.68% (inactive).
For `O=S(=O)(NC1CC2CCC1C2)c1ccc(Cl)cc1` (stereo unspecified), the inhibition was -4.6% (inactive).
For `O=C(c1cn(-c2ccccc2)nc1-c1cccnc1)N1CCN(S(=O)(=O)c2ccccc2F)CC1`, the inhibition was -9.4% (inactive).
For `Cc1ccc(NC(=S)NNC(=O)CSc2nnc(SCc3ccccc3Cl)s2)cc1`, the inhibition was 19.7% (active).
For `CC[C@]1(O)CC2CN(CCc3c([nH]c4ccccc34)[C@@](C(=O)OC)(c3cc4c(cc3OC)N(C=O)[C@H]3[C@@](O)(C(=O)OC)[C@H](OC(C)=O)[C@]5(CC)C=CCN6CC[C@]43[C@@H]65)C2)C1` (stereo partly specified), the inhibition was 13.5% (inactive).
`COc1cc(OC)cc(C2=Cc3ccccc3C(CC(=O)c3ccco3)N2c2ccc(-c3cnc(OC)nc3)cc2)c1` (stereo unspecified) was tested, and the inhibition was 20.3% (active).
For `CCN(C(=O)[C@@H](C1CC1)[C@@H](O)c1ccc2ccccc2c1)c1ccccc1`, the inhibition was 4.03% (inactive).
`CCCNC(=O)Nc1ccc2c(c1)C(=O)N(C)[C@H]1CC[C@H](CC(=O)NCC3CCCCC3)O[C@@H]1CO2` was tested, and the inhibition was -24.2% (inactive).
`Cc1ccc(-c2csc(NNC(=O)c3ccccc3)n2)cc1` was tested, and the inhibition was 41.2% (active).
`CN(CC(=O)Nc1ccccc1[N+](=O)[O-])Cc1ccc(Br)cc1` was tested, and the inhibition was -9.41% (inactive).
For `NC(Cc1ccc(F)cc1)c1csc(Nc2nncc3ccccc23)n1` (stereo unspecified), the inhibition was 9.76% (inactive).
`CCOc1ccc(Br)cc1S(=O)(=O)Nc1cccc(S(=O)(=O)N(CC)CC)c1` was tested, and the inhibition was -8.7% (inactive).
With `COc1cc(/C=N/n2c(C)n[nH]c2=S)ccc1OCc1ccccc1` the inhibition was 20.9% (active).
In the case of `Cc1ccccc1CN1CCCCC(NC(=O)Nc2ccccc2F)C1=O` (stereo unspecified), the inhibition is reported as 4.74% (inactive).
In the case of `CCOC(=O)[C@]12CCCC3=C1N(CCC3)C(=O)[C@@H](CC(=O)NCc1cccs1)C2`, the inhibition is reported as -0.88% (inactive).
`NS(=O)(=O)c1ccc(CNC(=S)NC(=O)c2ccco2)cc1` was tested, and the inhibition was -1.55% (inactive).
For `COc1ccnc2c1c(=O)n(Cc1cccc(F)c1)c(=O)n2C`, the inhibition was 0.58% (inactive).
For `CN[C@H]1C[C@H]2c3cc(N4CCOCC4)ccc3CCN2C[C@H]1[C@H](C)O`, the inhibition was 7.01% (inactive).
For `Cc1cccc(N(Cc2ccccc2)C(=O)c2cc(S(=O)(=O)N3CCOCC3)ccc2F)c1`, the inhibition was -1.09% (inactive).
`COCCCNC(=O)CNC(=S)N(Cc1cc(OC)c(OC)c(OC)c1)C1CCCC1` was tested, and the inhibition was 26.1% (active).
In the case of `CC(Sc1nncn1C)C(=O)Nc1ccccc1-c1ccccc1` (stereo unspecified), the inhibition is reported as 1.14% (inactive).
In the case of `CCOC(=O)C1(Cc2cccc(OC)c2)CCCN(C(=O)CCSC)C1` (stereo unspecified), the inhibition is reported as 19.5% (active).
For `COc1cc(NS(=O)(=O)c2ccc3ccccc3c2)c2ncccc2c1`, the inhibition was 23.8% (active).
For `Nn1c(SCC(=O)Nc2ccc(S(N)(=O)=O)cc2)nnc1-c1n[nH]c2c1CCC2`, the inhibition was 9.17% (inactive).
With `COC(=O)C[C@H]1CC[C@H]2[C@H](COc3ccc(NC(=O)C4CC4)cc3C(=O)N2C)O1` the inhibition was -1.19% (inactive).
In the case of `C=CCN(Cc1ccc2c(c1)OCO2)C(C#CC1CC1)C(C)(C)C` (stereo unspecified), the inhibition is reported as 7.02% (inactive).
In the case of `O=C(O)/C=C/C(=O)NNc1ccc([N+](=O)[O-])cc1`, the inhibition is reported as -1.39% (inactive).
In the case of `CC(=O)C1(C(=O)Nc2nccs2)CC(c2ccccc2C(F)(F)F)=NO1` (stereo unspecified), the inhibition is reported as -9.84% (inactive).
In the case of `COc1ccc(C(=O)NNC(=S)NC(=O)c2ccccc2)cc1`, the inhibition is reported as 31.9% (active).
`O=C(CSc1nc2sc3c(c2c(=O)n1-c1ccccc1)CCCC3)NN=Cc1ccc(OCc2ccccc2)cc1` was tested, and the inhibition was -1.3% (inactive).
In the case of `CC1CC(C)(C)NC(=S)N1CCC(=O)N1CCN(Cc2ccccc2)CC1` (stereo unspecified), the inhibition is reported as 8.05% (inactive).
For `COC(=O)C[C@@H]1CC[C@H]2[C@@H](COc3ccc(NS(=O)(=O)CC(F)(F)F)cc3C(=O)N2C)O1`, the inhibition was 6.09% (inactive).
For `NC(c1csc(NC(=O)Nc2cccc(C(F)(F)F)c2)n1)C1CCCCC1` (stereo unspecified), the inhibition was 6.78% (inactive).
In the case of `COc1cccc(CNC(=O)C2CCN(S(=O)(=O)c3cccc4cccnc34)CC2)c1`, the inhibition is reported as -1% (inactive).
With `CC1Oc2ccccc2N(Cc2cccnc2)C1=O` (stereo unspecified) the inhibition was 7.65% (inactive).
In the case of `CCNC(=S)Nc1ccc(OC(F)(F)F)cc1`, the inhibition is reported as 20.4% (active).
`c1coc(CCNc2ncnc3ccc(-c4ccc5c(c4)OCO5)cc23)c1` was tested, and the inhibition was -19.4% (inactive).
In the case of `CC(NC(=O)Cn1cc(C(F)(F)F)cc(Cl)c1=O)c1ccccc1` (stereo unspecified), the inhibition is reported as 0.8% (inactive).
In the case of `COc1ccc(OCC(=O)NCCc2ccc(S(N)(=O)=O)cc2)cc1`, the inhibition is reported as 0.5% (inactive).
`COc1cc(/C=C/C(=O)n2cnc3ccccc32)cc(OC)c1OC` was tested, and the inhibition was 11.9% (inactive).
In the case of `COc1ccc(C(N)c2csc(NC(=O)Nc3cccc(C(F)(F)F)c3)n2)cc1` (stereo unspecified), the inhibition is reported as 27.4% (active).
With `Clc1ccc(-n2c(SC/C=C/c3ccccc3)nnc2-c2ccco2)cc1` the inhibition was -11.5% (inactive).
In the case of `CC1CCN(c2ccc(C(=O)O)cc2NS(=O)(=O)c2ccc(Br)s2)CC1`, the inhibition is reported as -18.5% (inactive).
In the case of `C/C(=N\NC(=O)CSc1nc2ccccc2c(=O)n1-c1ccccc1C)c1cccs1`, the inhibition is reported as 25.2% (active).
`CC1CCN(C(=S)NC(=O)c2ccccc2Br)CC1` was tested, and the inhibition was 16.3% (inactive).
With `CN(C(=O)CSc1nnc(Nc2ccccc2)s1)C1CCS(=O)(=O)C1` (stereo unspecified) the inhibition was -0.8% (inactive).
For `CCOC(=O)C1CCN(C(=O)C(C)(C)NC(=O)Nc2ccc(F)c(F)c2)CC1`, the inhibition was 1.05% (inactive).
`C[C@H](C(=O)N(C)c1ccccc1)[C@@H](O)c1ccc(Cl)cc1` was tested, and the inhibition was -2.63% (inactive).
With `COC(=O)C(C)n1cnc2c(nnn2-c2ccc(F)cc2)c1=O` (stereo unspecified) the inhibition was 21.6% (active).
In the case of `Cc1cccc(N2CCN(C(=O)c3ccccc3NC(=O)C3CCCCC3C(=O)O)CC2)c1` (stereo unspecified), the inhibition is reported as 7.57% (inactive).
`CCC(c1nnc(SCC(=O)NNC(=O)c2ccccc2)n1Cc1ccccc1)N(C)C` (stereo unspecified) was tested, and the inhibition was -0.56% (inactive).
For `Brc1ccccc1C1N=C(c2ccccc2)NO1` (stereo unspecified), the inhibition was 9.79% (inactive).
For `O=C(c1ccc2c(c1)C(=O)N(Cc1ccncc1)C2=O)N1CCN(S(=O)(=O)c2ccc(OC(F)(F)F)cc2)CC1`, the inhibition was 0.57% (inactive).
In the case of `CC(C)(C)c1ccc(CSc2nnc(-c3cccs3)o2)cc1`, the inhibition is reported as -0.56% (inactive).
